Compound activity (PubChem)
An excerpt weighted towards active compounds, which were near 10% of everything screened.
MmCpn inh – M. maripaludis TRiC chaperonin inhibition. 330,000 tested, 0.031% active. AID 504842. Potency, µM (top dose mostly 76.9 µM), inactives show top-dose activity, negative = inhibition, actives largely listed as inhibitors. purified Mm-Cpn ATPase, ADP Transcreener TR-FRET; note: potency is the fitted concentration of half-maximal effect; nearly all actives have a fitted effect of over 80% in size
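25 nM Mm-CPN + cpd, 10 min 37°C; + 10 uM ATP, 30 min 37°C; buffer 30 mM Tris pH 7.4, 100 mM KCl, 5 mM MgCl2, 1 mM DTT; Transcreener ADP HTRF detection 30 min RT.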
VDR inhibitor – vitamin D3 receptor (human) inhibition | AID 504847 | Potency, µM, for the others: max response, negative = inhibition, usual class: inhibitors | 400,000 tested, 0.93% active | VDR-SRC2-3 peptide fluorescence polarization, 2 h | P11473; note: potency is the fitted concentration of half-maximal effect
Target sequence (P11473 whole entry, looked up): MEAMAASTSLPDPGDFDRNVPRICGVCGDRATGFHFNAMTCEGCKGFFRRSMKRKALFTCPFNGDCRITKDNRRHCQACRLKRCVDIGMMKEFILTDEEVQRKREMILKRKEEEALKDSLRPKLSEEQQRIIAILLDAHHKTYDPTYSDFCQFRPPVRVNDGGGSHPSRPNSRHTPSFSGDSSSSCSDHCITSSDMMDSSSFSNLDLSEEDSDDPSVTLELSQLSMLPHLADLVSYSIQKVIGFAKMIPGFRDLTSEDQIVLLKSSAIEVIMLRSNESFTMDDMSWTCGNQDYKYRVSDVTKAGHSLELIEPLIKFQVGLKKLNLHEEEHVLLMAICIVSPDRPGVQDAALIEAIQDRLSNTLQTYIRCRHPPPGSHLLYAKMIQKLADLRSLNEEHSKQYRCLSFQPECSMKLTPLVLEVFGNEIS
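VDR–SRC2-3 interaction, FP format. Cmpds 23 nl via pintool, brief spin, 2 h ambient incubation.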
PLK1 PBD block – PLK1 (human) polo-box domain binding inhibition. 360,000 tested, 2.8% active. Plk1 PBD binding of FITC phosphopeptide, fluorescence polarization. Potency, µM, for the others: max response, negative = inhibition, usual class: inhibitors. P53350; note: potency is the fitted concentration of half-maximal effect; series mostly up to about 57 µM; nearly all actives have a fitted effect of over 65% in size
Sfp PPTase inh – Sfp phosphopantetheinyl transferase inhibition; Potency, µM, for inactives: largest response in the series, negative = inhibition, usual class: inhibitors; Q9F4F7; 310,000 tested, 3.5% active; AID 1490; Biochemical Sfp PPTase activity, qHTS;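 note: the enzyme is Sfp with the accession as filed and its product quenches rhodamine fluorescence; potency is the fitted concentration of half-maximal effect; 0% = enzyme reaction without inhibitor and -100% = no enzyme wells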
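Step 1, compound plus 15 nM Sfp-PPTase, 15 min, room temperature. Step 2, add rhodamine-CoA (5 uM) and BHQ-2-YbbR (12.5 uM). Step 3, read 525/598 nm fluorescence at 0 and 30 min.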
G9a block – blocks human histone lysine methyltransferase G9a | Q96KQ7 | G9a H3K9 monomethylation, AlphaScreen, 2 h | Potency, µM (series often up to 102 µM), for the others: top-dose activity, negative = inhibition, actives largely listed as inhibitors | 350,000 tested, 8.8% active | AID 504332; note: potency is the fitted concentration of half-maximal effect; nearly all actives have a fitted effect of over 75% in size
Target sequence (Q96KQ7 913-1193 limits assumed): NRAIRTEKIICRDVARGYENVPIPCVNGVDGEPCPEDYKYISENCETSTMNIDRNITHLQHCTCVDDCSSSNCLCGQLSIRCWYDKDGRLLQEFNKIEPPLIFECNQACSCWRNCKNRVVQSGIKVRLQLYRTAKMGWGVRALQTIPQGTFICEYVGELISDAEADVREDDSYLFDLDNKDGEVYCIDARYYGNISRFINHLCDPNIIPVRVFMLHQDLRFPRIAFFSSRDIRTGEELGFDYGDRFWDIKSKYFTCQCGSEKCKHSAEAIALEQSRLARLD
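Readings reflect AlphaScreen signal from monomethyl-H3K9 antibody detection. HMT at 20 nM; substrate b-H3K9 500 nM; cofactor SAM 20 uM; 2 h RT reaction; compounds tested as titrations in qHTS with 15 min preincubation.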
CCT modulator – changes cytosolic chaperonin activity; purified chaperonin ATPase assay, HTRF ADP detection, 30 min; 360,000 tested, 0.3% active; activity change, % (test concentration not listed), hits read low; in the data active = activity change below about -30%
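ATPase activity: ADP formed was measured by HTRF Transcreener (665/615 nm ratio) after 30 min at 37 deg C with 10 uM ATP. Compounds screened at one 76 uM concentration against 40 or 20 nM TRiC in Tris pH 7.4/KCl/MgCl2/DTT buffer.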
* = called active by the depositor; ? = inconclusive; . = no result given; [ ] = dose if it differs, or a comment. Unless noted, calls come from the whole dose curve; as a rule, active = well fitted curve in the direction sought with a large enough effect; inconclusive = small, poorly fitted or top-dose-only effect, or another doubt; inactive = no such curve, though single readings can be large; an effect the other way counts as inactive or inconclusive. Unless noted, % is set by controls: 0 for no effect and ±100 for the full control effect.

SMILES | MmCpn inh | VDR inhibitor | PLK1 PBD block | Sfp PPTase inh | G9a block | CCT modulator
COC(=O)c1cc(S(=O)(=O)N2CCN(c3ccccc3F)CC2)c[nH]1 | 0% | -5% | -14% | 12% | 5%[59 µM] | 2
C[C@@H]1NC(=O)[C@H](CCCN=C(N)N)NC(=O)c2cc([N+](=O)[O-])cc(I)c2OCC[C@@H](C(N)=O)NC1=O | -1% | . | . | -3% | 32µM* | .
COC(=O)C1=C(C)N(Cc2cccnc2)C(=O)C1 | 0% | -11% | -1% | 0% | 14µM* | 1
COc1ccc(/C=N/Nc2ccc(C(=O)O)cc2)cc1Br | -4% | -4% | -18% | -1% | 35µM* | 3
Cc1ccc(O)c(NC(=S)NC(=O)c2ccccc2Cl)c1 | -1% | -11% | 4% | 1% | 32µM* | -2
COC(=O)C1=C(C)N(Cc2ccc(OC)cc2)C(=O)C1 | 1% | -2% | -7% | -15% | 8%[59 µM] | -1
c1ccc2cc(C3=NCCN3)ncc2c1 | . | -1% | . | -29% | . | .
COC(=O)c1sccc1NC(=S)N1C(C)CCCC1C (configuration not stated) | -4% | -8% | ? | -3% | 10µM* | 0
CCCC(O)(CCN1CCCCC1)c1ccc(OCC)cc1 (configuration not stated) | 2% | -25% | -28% | 20% | -15% | -1
CC(=O)N1c2ccc(S(=O)(=O)NCC3CCC(C(=O)NCCC(C)C)CC3)cc2CC1C (configuration not stated) | . | 7% | . | . | 9%[59 µM] | .
CCN(CC)S(=O)(=O)c1ccc(C(=O)NCc2n[nH]c(=S)n2-c2ccc(Cl)c(Cl)c2)cc1 | ? | -6% | -9% | ? | 16µM* | -2
CCc1ccc(NC(=O)c2sc3nc(C)c(C(=O)Nc4ccc(C)cc4C)c(-c4ccco4)c3c2N)cc1 | . | -13% | . | . | 12%[59 µM] | .
CCOC(=O)c1nn(-c2ccc(OCC)cc2)c2nc(CC(C)C)c(C#N)c(=O)n12 | 0% | -7% | -7% | 50µM* | -26%[59 µM] | -1
CN(C)S(=O)(=O)c1ccc2c(c1)N(CC(=O)NCc1cccc(Br)c1)C(=O)CS2 | . | 5% | . | . | -3%[59 µM] | .
COc1cccc(C(=O)NCCCNC(=O)c2cccnc2)c1 | 0% | -4% | -1% | 16% | -1% | 0
CCN(CC)S(=O)(=O)c1cccc(C(=O)NCC2CCCCC2)c1 | 0% | ? | 24µM* | 18% | -9% | -1
c1cc2c(cc1C1CCCCC1)c1c3n2CCN=C3CCC1 | -3% | -9% | ? | 79µM* | ? | -1
COc1ccc(C2(c3ccc(OC)cc3)NC(=O)N(CC(=O)Nc3ccccc3C)C2=O)cc1 | 1% | 8% | -7% | 79µM* | . | 0
COc1n[nH]c(C(=O)Nc2nc3ccccc3s2)c1[N+](=O)[O-] | 0% | ? | -10% | 28% | 14µM* | -4
C=C1c2cccc(O)c2C(O)=C2C(=O)[C@@]3(O)C(O)=C(C(N)=O)C(=O)[C@@H](N(C)C)[C@@H]3[C@@H](O)[C@H]12 | . | ? | . | ? | 4µM* | .
CN(C)C(CNc1ccc(S(C)(=O)=O)cc1[N+](=O)[O-])c1ccccc1 (configuration not stated) | 2% | 8% | -7% | 11% | -9% | -1
Cc1onc(-c2ccccc2)c1-c1csc(N/N=C/c2ccccc2)n1 | -1% | 3% | 0% | -10% | . | 0
Cc1ccc2nc(-c3ccccc3)cc(C(=O)N3CCN(c4ccccc4O)CC3)c2c1 | 1% | 3% | -1% | . | 50µM* | -2
O=C(NC(=S)Nc1ccc2c(c1)OCCO2)c1cccc(Br)c1 | 1% | -8% | 2% | -6% | ? | -2
CCOC(=O)c1oc2nc(C)c3c(c2c1N)CC(C)(C)OC3 | -10% | ? | 12µM* | -2% | ? | 0
SMILES | MmCpn inh | VDR inhibitor | PLK1 PBD block | Sfp PPTase inh | G9a block | CCT modulator
COc1cccc2sc(NC(=O)c3ccc(S(=O)(=O)N4CCC(C)CC4)cc3)nc12 | . | 7% | . | . | 3%[59 µM] | .
CC1(C)CC(=O)C(C=NCCO)=C(O)C1 | -2% | -16% | 27µM* | 27% | 35%[12.7 µM] | 2
COc1ccc(/C=C/C2=NC(=C\N(C)C)/C(=O)O2)cc1 | -2% | -7% | -7% | 79µM* | 22%[59 µM] | 0
COc1cc(/C=C(/C#N)c2nc(-c3cc4ccccc4oc3=O)cs2)cc([N+](=O)[O-])c1O | 1% | . | . | 7% | 3.2µM* | .
Cc1ccc2nc(SCc3cn4cccnc4n3)[nH]c2c1 | 1% | ? | 27µM* | 4% | 7% | -4
Cc1nnc(NC(=O)COc2ccc3c(C)cc(=O)oc3c2)s1 | ? | 3% | ? | -27% | 8.9µM* | 4
O=C(Cn1c(-c2cccs2)cc2cc(F)ccc21)NCCCN1CCN(c2ccccc2F)CC1 | . | 4% | . | . | ? | .
Cc1ccc(Nc2nnc(SCC(=O)NC3CCCc4ccccc43)s2)cc1 (configuration not stated) | -2% | -2% | -3% | 3% | 79µM* | 1
CC(C)CC(=O)NC1(C(F)(F)F)C(=O)Nc2c1c(=O)[nH]c(=O)n2-c1ccccc1 (configuration not stated) | . | -11% | . | . | 22%[59 µM] | .
Cc1ccc(C(=O)c2oc3ccccc3c2NC(=O)Cc2ccccc2)cc1 | . | -4% | . | . | 43%[59 µM] | .
CC[C@@]1(c2ccccc2)NC(=O)NC1=O | . | 1% | . | -6% | . | .
CCc1nc2oc(C(=O)c3ccccc3)c(N)c2c2c1COC(C)(C)C2 | 0% | 2% | -5% | 6% | ? | 1
O=C(NCc1ccc(F)cc1)N1CCc2ccccc2C1 | 0% | -15% | -4% | 11% | -2% | -2
CCCN1CCc2c(sc(NC(=O)CCS(=O)(=O)c3ccccc3)c2C(=O)OC)C1 | -8% | 2% | -12% | -12% | 40µM* | -1
O=C(NCc1cccs1)c1ccc2c(c1)N(Cc1ccccc1Cl)C(=O)c1ccccc1S2 | . | 8% | . | . | -33%[59 µM] | .
c1ccc2c(c1)nc(NCCN1CCOCC1)c1nncn12 | 0% | 0% | 4% | -1% | 50µM* | 1
CCOc1ccc(NC(=O)c2cc3c(=O)n4cccc(C)c4nc3s2)cc1 | . | 3% | . | . | 8%[59 µM] | .
COCCCn1c(=S)[nH]c2sc3c(c2c1=O)CCCS3 | -28% | 3% | -16% | 35µM* | 4.5µM* | 1
